Data on 67 compounds can be found in the antibiotic and cytotoxicity screens of Wong et al. (2023).

The campaign covered roughly 39,000 compounds. About 3,300 (8.5%) were called active. Many of the other results were omitted from the sample, so actives are more common in it than they were.

The subject of the experiment is HepG2. Put plainly: cytotoxicity call (relative viability < 0.9). Conditions: 10 µM.
Turning to `C[C@H](CO)N1C[C@H](C)[C@@H](CN(C)CC2CCCCC2)Oc2ccc(NC(=O)Nc3ccc(F)cc3)cc2CC1=O`, the cytotoxicity call is “inactive”.
As for `COc1cccc(S(=O)(=O)Nc2ccc3c(c2)[C@@H]2C[C@H](CC(=O)NC4CCCCC4)O[C@@H](CO)[C@@H]2O3)c1`, the entry is “inactive”.
In the case of `COc1ccc(NC(=O)Nc2ccc3c(c2)C(=O)N([C@@H](C)CO)C[C@H](C)[C@H](CN(C)C(=O)CCC(F)(F)F)OCCCC[C@@H](C)O3)cc1` it was “inactive”.
As for `CO[C@@H](CN(C)S(=O)(=O)c1cccc(Cl)c1)[C@@H](C)CN([C@@H](C)CO)S(=O)(=O)c1cccc(Cl)c1`, the cytotoxicity call is “inactive”.
Regarding `COc1ccc(C(=O)Nc2ccc(CN3C(=O)[C@]4(O[C@H](CCO)[C@@H]([Si](C)(C)F)[C@@H]4C)c4ccccc43)cc2)cc1`, the cytotoxicity call is “inactive”.
As for `C[C@@H]1CN([C@@H](C)CO)C(=O)c2cccc(NC(=O)C3CC3)c2O[C@@H]1CN(C)Cc1ccc(Oc2ccccc2)cc1`, the entry is “inactive”; as for `COCC(=O)N(C)C[C@@H]1Oc2cc(-c3ccc(C#N)cc3)ccc2S(=O)(=O)N([C@@H](C)CO)C[C@H]1C`, “inactive”; as for `C[C@@H]1CN([C@H](C)CO)C(=O)c2cc(NC(=O)CCC(F)(F)F)ccc2O[C@@H](C)CCCCO[C@H]1CN(C)Cc1ccc(C(=O)O)cc1`, “inactive”.
In the case of `C[C@@H]1CN([C@@H](C)CO)C(=O)c2cc(NC(=O)C3CCCCC3)ccc2O[C@@H](C)CCCCO[C@H]1CN(C)Cc1ccc(C(F)(F)F)cc1` it was “active”; in that of `CCOc1cc2ncc(C#N)c(Nc3ccc(OCc4ccccn4)c(Cl)c3)c2cc1NC(=O)/C=C/CN(C)C`, “active”.
In the case of `CC(C)(O)C#Cc1cccc(-c2nc(C(=O)Nc3ccc(-c4ccccc4)cc3)cc3c2[C@@H](CCO)N(S(=O)C(C)(C)C)C3)c1` (some centres not stated) it was “active”.
Regarding `O=C1NC(=O)[C@H]2[C@@H]1[C@H](c1ccccc1)N1[C@@H]3C(=O)NC(=O)[C@@H]3[C@H](c3ccccc3)N21`, the cytotoxicity call is “inactive”.
With `C[C@H](CO)N1C[C@H](C)[C@@H](CN(C)Cc2ccc(Oc3ccccc3)cc2)Oc2ccc(NC(=O)Nc3ccc(F)cc3)cc2CC1=O`, the cytotoxicity call is “active”.
Turning to `C[C@@H]1CCCCO[C@H](CN(C)Cc2ccc(Cl)c(Cl)c2)[C@@H](C)CN([C@@H](C)CO)C(=O)c2cc(NC(=O)NC3CCCCC3)ccc2O1`, the cytotoxicity call was “inactive”.
For `C[C@@H]1CN([C@@H](C)CO)C(=O)c2cccc(NS(=O)(=O)c3cccs3)c2O[C@@H]1CN(C)Cc1ccc(Oc2ccccc2)cc1`, the cytotoxicity call was “inactive”.
As for `CO[C@@H]1CN(C)C(=O)c2cc(NC(=O)C3CC3)ccc2OC[C@H](C)N(C(=O)Cc2ccccn2)C[C@H]1C`, the entry is “inactive”; as for `C[C@H](CO)N1C[C@H](C)[C@@H](CN(C)Cc2ccc(C(F)(F)F)cc2)OCCCC[C@H](C)Oc2ccc(NC(=O)Nc3ccc4c(c3)OCO4)cc2C1=O`, “inactive”; as for `Cc1ncc(CO)c(CO)c1O`, “inactive”.
For the compound `CC(C)NC(=O)Nc1ccc2c(c1)C(=O)N([C@H](C)CO)C[C@@H](C)[C@H](CN(C)S(=O)(=O)c1ccccc1)O2`, the cytotoxicity call was “inactive”.
In the case of `O=C(C[C@H]1CC[C@H]2[C@@H](COC[C@@H](O)CN2S(=O)(=O)c2ccccc2Cl)O1)NCCc1ccncc1` it was “inactive”; in that of `C[C@@H]1CN([C@H](C)CO)C(=O)c2cccc(NC(=O)Nc3ccc4c(c3)OCO4)c2O[C@H]1CN(C)S(C)(=O)=O`, “inactive”; in that of `O=C(O)C1(c2ccccc2)CCCC1`, “inactive”.
In the case of `COc1ccc(CN(C)C[C@H]2OCCCC[C@H](C)Oc3ccc(NC(=O)Nc4ccc(F)cc4)cc3C(=O)N([C@H](C)CO)C[C@H]2C)cc1` it was “active”.
As for `COc1ccc(CCNC(=O)[C@@]2(Sc3ccc(C)cc3)CC(=O)N(Cc3ccccc3C(F)(F)F)[C@@H]2c2ccc(CO)cc2)cc1`, the entry is “inactive”.
With `C#CC[C@H](c1nc2cc(Cl)ccc2c(=O)n1Nc1ccccc1)N(CCCN)C(=O)c1cccc(Cl)c1F`, the cytotoxicity call was “active”.
In the case of `C[C@H](CO)N1C[C@H](C)[C@H](CN(C)C(=O)Cc2ccccn2)Oc2ncc(-c3cccc(C(=O)N(C)C)c3)cc2C1=O` it was “inactive”.
For `COc1ccc(CN(C)C[C@@H]2Oc3ccc(NC(=O)Nc4ccc(C(F)(F)F)cc4)cc3CC(=O)N([C@H](C)CO)C[C@H]2C)cc1`, the cytotoxicity call was “inactive”.
As for `O=C(CN1C(=O)c2ccccc2C1=O)N1CCNCC1`, the entry is “inactive”; as for `C[C@@H]1CCCCO[C@@H](CN(C)C(=O)Nc2ccccc2)[C@H](C)CN([C@@H](C)CO)C(=O)c2cc(NS(=O)(=O)c3cccs3)ccc2O1`, “inactive”.
In the case of `Cc1ccc(-c2csc(-c3ccc(CN)cc3)n2)cc1` it was “inactive”; in that of `O=C(C[C@H]1CC[C@H]2[C@@H](COC[C@H](O)CN2Cc2cc(F)ccc2F)O1)N[C@H]1CCN(Cc2ccccc2)C1`, “inactive”; in that of `CC(C)CC#Cc1ccc2c(c1)O[C@H](CN(C)C(=O)NC1CCCC1)[C@H](C)CN([C@H](C)CO)S2(=O)=O`, “inactive”.
Take `COc1ccc(S(=O)(=O)Nc2ccc3c(c2)C(=O)N([C@H](C)CO)C[C@H](C)[C@H](CN(C)C(=O)Nc2ccc(C(F)(F)F)cc2)OCCCC[C@@H](C)O3)cc1`: the cytotoxicity call was “inactive”.
In the case of `C[C@H](CO)N1C[C@H](C)[C@@H](CN(C)Cc2ccc(O)cc2)OCc2ccccc2-c2c(n(C)c3ccccc23)C1=O` it was “inactive”; in that of `C=C(CO)C(=O)O[C@H]1C[C@@]2(C)OC(=O)/C(=C/C)[C@]2(O)CC[C@@]2(C)CC(=O)[C@]1(C(=C)C(=O)OC)O2`, “inactive”; in that of `CC(C)CC#Cc1ccc2c(c1)O[C@H](CN(C)C(=O)C1CCOCC1)[C@@H](C)CN([C@@H](C)CO)S2(=O)=O`, “inactive”.
In the case of `O=C1C=CC(=O)N1` it was “active”; in that of `C[C@@H](N)CCc1ccc(Br)cc1`, “inactive”; in that of `Cc1ccc2c(c1)/C(=C/c1ccncc1)c1cc3ccccc3nc1-2`, “active”.
In the case of `COc1ccccc1C#Cc1ccc2c(c1)O[C@H](CN(C)Cc1cccnc1)[C@@H](C)CN([C@H](C)CO)S2(=O)=O` it was “active”; in that of `CC(C)NC(=O)Nc1ccc2c(c1)CC(=O)N([C@H](C)CO)C[C@@H](C)[C@@H](CN(C)Cc1ccc(Oc3ccccc3)cc1)O2`, “active”.
For the compound `COc1ccc(NC(=O)Nc2ccc3c(c2)C(=O)N([C@@H](C)CO)C[C@@H](C)[C@H](CN(C)S(=O)(=O)c2ccccc2)OCCCC[C@H](C)O3)cc1`, the cytotoxicity call was “inactive”.
Turning to `C[C@@H]1CCCCO[C@@H](CN(C)C(=O)CCC(F)(F)F)[C@@H](C)CN([C@@H](C)CO)C(=O)c2cc(NS(=O)(=O)c3ccc(Cl)cc3)ccc2O1`, the cytotoxicity call is “inactive”.
As for `COc1ccc(S(=O)(=O)N(C)C[C@H]2OCCCC[C@H](C)Oc3ccc(NC(=O)Nc4cccc5ccccc45)cc3C(=O)N([C@H](C)CO)C[C@@H]2C)cc1`, the entry is “inactive”.
On to `C[C@@H]1CN([C@@H](C)CO)C(=O)c2cc(NC(=O)C3CC3)ccc2O[C@H]1CN(C)Cc1ccc(Oc2ccccc2)cc1`, for which the cytotoxicity call is “inactive”.
In the case of `CC(C)NC(=O)Nc1ccc2c(c1)CC(=O)N([C@H](C)CO)C[C@@H](C)[C@H](CN(C)Cc1ccc(-c3ccccc3)cc1)O2` it was “inactive”; in that of `C[C@@H]1CN([C@@H](C)CO)C(=O)c2cc(NC(=O)Nc3cccc4ccccc34)ccc2O[C@H]1CN(C)CC1CCCCC1`, “inactive”.
In the case of `C[C@@H]1CN([C@@H](C)CO)C(=O)c2cc(NC(=O)NC3CCCCC3)ccc2O[C@@H](C)CCCCO[C@@H]1CN(C)S(=O)(=O)c1cccs1` it was “inactive”.
`COc1ccccc1NC(=O)N(C)C[C@@H]1Oc2ncc(C#CC(C)C)cc2C(=O)N([C@H](C)CO)C[C@H]1C`: the cytotoxicity call was “inactive”.
In the case of `C[C@H]1CN([C@@H](C)CO)C(=O)Cc2cc(NS(C)(=O)=O)ccc2O[C@H]1CN(C)C` it was “inactive”; in that of `COc1ccc(NC(=O)Nc2ccc3c(c2)C(=O)N([C@@H](C)CO)C[C@@H](C)[C@H](CN(C)CC2CCCCC2)OCCCC[C@H](C)O3)cc1`, “inactive”.
As for `C[C@H](CO)N1C[C@H](C)[C@@H](CN(C)S(=O)(=O)c2cn(C)cn2)Oc2ccc(NC(=O)Cn3cnnn3)cc2CC1=O`, the entry is “inactive”; as for `C[C@@H]1CN([C@@H](C)CO)S(=O)(=O)c2ccc(C3=CCCCC3)cc2O[C@@H]1CN(C)Cc1cncnc1`, “inactive”; as for `CN(C)C(=O)CN1CCC2(CC1)CN(CCn1cccn1)C(=O)CO2`, “inactive”.
`C[C@@H]1CN([C@H](C)CO)C(=O)c2cc(NC(=O)Cc3ccccc3)ccc2O[C@H]1CN(C)Cc1ccc(Oc2ccccc2)cc1`: the cytotoxicity call was “active”.
Take `Cc1noc(C)c1S(=O)(=O)Nc1ccc2c(c1)CC(=O)N([C@@H](C)CO)C[C@@H](C)[C@@H](CN(C)C(=O)Nc1ccc3c(c1)OCO3)O2`: the cytotoxicity call is “inactive”.
In the case of `C=CCC[C@H](Cc1ccc(F)cc1)C(=O)OC[C@H](Cc1c[nH]c2ccccc12)NC(=O)[C@@H](CC=C)CC(=O)N[C@@H](CO)Cc1ccccc1` it was “active”; in that of `C[C@H]1CN([C@@H](C)CO)C(=O)Cc2cc(NC(=O)Nc3ccc(F)cc3)ccc2O[C@H]1CN(C)CC1CCCCC1`, “active”; in that of `CC(C)c1cccc(NC(=O)C[C@H]2CC[C@H]3[C@@H](COc4ccc(NC(=O)c5ccc(C#N)cc5)cc4C(=O)N3C)O2)c1`, “inactive”.
Turning to `CCOc1cc(OCC)cc(C(=O)N[C@@H](Cc2ccc(-n3cc(CCC(=O)NO)nn3)cc2)C(=O)OC)c1`, the cytotoxicity call was “inactive”.
Turning to `C[C@@H]1CN([C@@H](C)CO)C(=O)c2cc(C#CC3(O)CCCC3)cnc2O[C@H]1CN(C)C(=O)Cc1ccncc1`, the cytotoxicity call is “inactive”.
With `OC[C@H]1O[C@@H](O)[C@H](O)[C@@H](O)[C@H]1O`, the cytotoxicity call is “inactive”.
In the case of `Cc1noc(C)c1NC(=O)N(C)C[C@H]1Oc2ccc(NC(=O)Nc3cccc4ccccc34)cc2C(=O)N([C@H](C)CO)C[C@@H]1C`, the cytotoxicity call was “inactive”.
On to `CC(CCC(=O)O)C1CCC2C3CCC4CCCCC4(C)C3CCC12C` (configuration not stated), for which the cytotoxicity call was “inactive”.
With `C[C@@H]1CN([C@@H](C)CO)C(=O)c2cccc(NC(=O)Nc3ccccc3)c2O[C@H]1CN(C)Cc1ccc(C(F)(F)F)cc1`, the cytotoxicity call was “inactive”.
For `COc1ccc(S(=O)(=O)Nc2ccc3c(c2)C(=O)N([C@@H](C)CO)C[C@@H](C)[C@@H](CN(C)Cc2ccc4c(c2)OCO4)OCCCC[C@H](C)O3)cc1`, the cytotoxicity call was “inactive”.
Regarding `COc1ccc(S(=O)(=O)Nc2ccc3c(c2)CC(=O)N([C@@H](C)CO)C[C@H](C)[C@H](CN(C)S(=O)(=O)c2ccccc2)O3)cc1`, the cytotoxicity call is “inactive”.
